Assay results: ChEMBL document CHEMBL3988442, “University of Dundee, Small-Polar-MMV Screening Library” (2021)
In all, about 48,000 compounds went through this assay and about 13,000 (27%) showed an effect of 50% or more. The list shows a part of the results.

system: Wolbachia pipientis; experiment: Anti-Wolbachia Cell-Based Screen; format: functional; set-up: scale not given: in the data most compounds retested in dose-response had high values; conditions: 5 µM

| SMILES | Percent Effect |
| --- | --- |
| O=S(=O)(c1cccnc1)N1C[C@@H]2CC[C@H](C1)N(Cc1ccccn1)C2 | 0.4176% |
| Cc1c(CS(C)(=O)=O)cccc1NCCCC1CCCC1 | -1.975% |
| CCn1cnnc1CNC(=O)N1CCN(c2ccccc2O)CC1 | 92.65% |
| NCC1CN(Cc2cn(CCC(N)=O)c3ccccc23)CCO1 (stereo unspecified) | -15.16% |
| Cc1nccc(C(=O)N2CCCN(Cc3cnn(C(C)C)c3)CC2)n1 | 5.245% |
| CCOC(=O)[C@]12CCCN(Cc3cccs3)C[C@H]1CN(CCOC)C2.O=C(O)C(F)(F)F.O=C(O)C(F)(F)F | 131.5% |
| O=C(CO)N1CCCn2nnc(Cn3cccn3)c2C1 | -5.05% |
| CS(=O)(=O)N1CCC(c2nnc(Cn3ccnc3)n2C2CC2)CC1 | -22.9% |
| O=C(NCc1ccncc1)N1CCSCC1c1ccc(Cl)cc1 (stereo unspecified) | -11.62% |
| CC(C)CN1CCC(NC(=O)N(C)Cc2csc3ccccc23)CC1 | 14.6% |
| COc1cnc(N2CC(N3CCOCC3)C2)nc1-c1ccnn1C | -5.867% |
| Cc1cnc(CN(C)C2CCN(Cc3ccccc3C#N)C2)o1 (stereo unspecified) | 18.72% |
| Cc1nccn1-c1ccc(NC(=O)C2CCCN2Cc2ccoc2)cc1 (stereo unspecified) | 9.601% |
| OC1CCN(C2CCN(Cc3cnc(-c4cccs4)nc3)CC2)CC1 | 3.199% |
| Cc1cnc(N2CCC3(CC2)CC(N(C)Cc2ccncc2)C3)nc1.O=C(O)C(F)(F)F.O=C(O)C(F)(F)F | -8.3% |
| O=C(Cc1ccc(-n2cnnn2)cc1)Nc1nncs1 | -7.49% |
| O=C(COC1CCOC1)N(CC(F)F)c1cccc(Cl)c1 (stereo unspecified) | -1.811% |
| Cc1nc(CN2CCCC(NCc3nc4ccccc4s3)C2)no1 (stereo unspecified) | 116.1% |
| CC(C)c1nc(CN(C)S(=O)(=O)c2cccs2)cs1 | 0.03171% |
| CN(Cc1nc(-c2ccccc2)no1)Cc1cnc(N2CCOCC2)s1 | 97.7% |
| CC1(C(=O)N2CCOCC2)CN(Cc2cccnc2)CCO1 (stereo unspecified) | 65.44% |
| O=C(C1CCOC1)N1CCc2ncc(CNc3ccccn3)n2CC1 (stereo unspecified) | -18.08% |
| CC(C)(C)CN[C@@H]1CO[C@H](CNC(=O)c2cccs2)[C@H]1O | -6.649% |
| CC(C)(C)n1cc(CNc2ccc(CNS(C)(=O)=O)cc2)cn1 | 115% |
| Cc1noc(C)c1C(=O)N1C[C@H]2CCC[C@@]2(COc2ccccn2)C1.O=C(O)C(F)(F)F | -9.504% |
| CS(=O)(=O)N1C[C@@H]2COC[C@@H](CC(=O)N3CCCCO3)[C@@H]2C1 | -9.378% |

| SMILES | Percent Effect |
| --- | --- |
| Cc1ccc(CCNc2ncc(C)c(-c3ccnn3C)n2)s1 | -9.646% |
| CC(=O)Nc1nc(CN(C)CC2CCCN2c2cccnn2)cs1 (stereo unspecified) | 10.35% |
| COc1ccccc1CN(Cc1cccnc1)Cc1c[nH]c(C)n1 | -35.67% |
| Cc1ccc(C(=O)N2CCCC(c3[nH]ncc3S(C)(=O)=O)C2)s1 (stereo unspecified) | 93.28% |
| O=C([C@@H]1C[C@@H]2CCN(Cc3ccco3)C[C@H]2O1)N1CCCO1 | -6.348% |
| COCCCN(C(=O)c1ccc(-n2ccnc2)cc1)C1CCN(C)CC1 | -6.688% |
| CCOc1ccc(C#N)cc1NCC(=O)NC(=O)NC | 104.9% |
| CCc1nc(-c2noc3ccc(C(=O)NCCN(C)C)cc23)co1 | -6.651% |
| c1ccc(O[C@H]2COCCN(Cc3c[nH]c4ccccc34)C2)cc1 | 61.61% |
| c1cncc(OC2CCN(CCn3cc4ccccc4n3)CC2)c1 | 92.09% |
| Nc1ccc(-c2ccc(F)cc2Cl)cn1 | -14.84% |
| CNC(=O)[C@@H]1C[C@@H](N)CN1C(=O)CCSCc1ccccc1 | -2.753% |
| CN1CCCC(c2cncc(C(=O)NCc3ccccc3Cl)n2)C1.O=CO (stereo unspecified) | 120.9% |
| O=C(NCCNS(=O)(=O)c1cc(F)cc(F)c1)c1ccoc1 | 3.11% |
| O=C(Cc1c[nH]c(=O)[nH]c1=O)N1CCCCC1CCc1ccccc1 (stereo unspecified) | -18.96% |
| CCCS(=O)(=O)N1CCC(NC(=O)c2ccc(Cl)s2)CC1 | 8.314% |
| CCc1nc(CNC(=O)Nc2nc(COC)cs2)cs1 | -11.4% |
| Cc1ccc(N2CCC3(CCCN(C(=O)c4cccnc4)C3)C2)nn1.O=C(O)C(F)(F)F (stereo unspecified) | -9.172% |
| CCOc1ccc(C(=O)N(C)Cc2nccn2CC(F)(F)F)cc1 | 117.2% |
| CC(C)(C)n1ccc(C(=O)N2CCCC(c3ccc(C(=O)O)cc3)C2)c1 (stereo unspecified) | -5.053% |
| CN(CCO)C[C@@H]1CN(Cc2ccccc2C#N)C[C@@H]1CO | 5.341% |
| CCc1cnc(N)nc1NCCCn1cc(Cl)cn1 | 12.08% |
| OC1(CNc2ccc(-c3nc(C4CC4)no3)cn2)CCCCC1 | 10.35% |
| Cc1cnn(CCNCC(O)COc2c(C)ccc(C)c2C)c1 (stereo unspecified) | -3.427% |
| COCc1cncc2c1CCN(C(=O)c1ccsc1)C2 | -1.861% |
